Molecules are shown by their SMILES. About 83,000 compounds went through this panel and 20% of them were active in at least one assay; those are over-represented in the sample as a whole.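 Step 1: grow cells in 96-well plates. Step 2: add test compound at a single concentration. Step 3: incubate 48 h. Step 4: record percent growth.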 Active and inactive are the calls of the source. The calls were made as follows: active = growth percent below 10; inactive = the rest.

Data on 39 compounds can be found in PubChem BioAssay (NCI).

The test concerns SK-MEL-28 melanoma. Briefly: NCI-60 one-dose screen, 48 h (100 = growth as untreated, 0 = no growth, -100 = all killed). The note with it: 10 µM unless noted.
For the compound `Clc1ccc(/C=C/c2nc(Nc3ccc(Cl)cc3)c3ccccc3n2)cc1`, the growth is 117% (inactive).
In the case of `CCOC(=O)c1c(C)nc2c(c1N)/C(=C/c1ccc(OC)cc1)C(=O)N2Cc1ccc(F)cc1` it was -39.9% (active).
Consider `CCCCN1CCN(c2ccc3nc(-c4ccc5nc(-c6cc(OC)c(OC)c(OC)c6)[nH]c5c4)[nH]c3c2)CC1`, for which the growth was 66.3% (inactive).
In the case of `O=C1CCC(N2C(=O)c3cccc(NCCCC4CCN(CCNC(=O)c5cc6c(o5)C(=O)c5ccccc5C6=O)CC4)c3C2=O)C(=O)N1` (centres undefined) it was -6.88% (active); in that of `COc1ccc(-c2cncnc2N)cc1OC`, 106% (inactive); in that of `O=S(=O)(NCCNc1cc(-c2c(-c3cccc(O)c3)nc3sccn23)ccn1)c1ccc(Br)cc1`, 84.9% (inactive).
In the case of `CC(=O)c1sc(-c2ccccc2)cc1N` it was 108% (inactive); in that of `Nc1c(C(=O)c2ccccc2)nnc2ncnn12`, 133% (inactive).
Under `CCNCCNc1cc(-c2ccc(C#N)cc2)c(C#N)c2nc3ccccc3n12` stands -47.7% (active); under `Fc1ccc(Nc2nc(Nc3ccc(-c4nc5ccccc5[nH]4)cc3)c3cn[nH]c3n2)cc1`, 51.7% (inactive); under `COc1c(C)cnc(CSc2nc(-c3ccc(C)cc3)cn2-c2ccc(Cl)cc2)c1C`, 97.4% (inactive).
With `Cc1c2c(cn1Cc1ccccc1)CCc1cn[nH]c1-2`, the growth was 105% (inactive).
Under `COc1ccc(O)c(-c2cc(-c3ccccc3)c(C#N)c(=O)[nH]2)c1` stands 113% (inactive).
For the compound `CC(=O)Nc1ccc(C(=O)/C=C/c2ccccc2)cc1`, the growth is 93.4% (inactive).
In the case of `CCCCCCCC/C=C/CCCCCCCC1=NCC[N+]1(CCO)CCO` it was 96.3% (inactive).
Under `Cc1nc(Nc2ccc(NC(=S)Nc3ccccc3)cc2)nc2nc(Nc3cccc(Cl)c3)[nH]c(=O)c12` stands 93.2% (inactive); under `O=[N+]([O-])c1ccc(-c2cc3c(Nc4ccc(Sc5nc6ccccc6s5)c(Cl)c4)ncnc3s2)cc1`, 75.2% (inactive); under `CC(=[N-])N1CCC[C@@H](Nc2c3ccccc3nc3ccccc23)C1.[Cl][Pt].[NH-]CCC[NH-]`, 2.14% (active).
Under `OC(c1cccc(OCc2ccccc2)c1)c1nnc(-c2ccccc2)o1` (centres undefined) stands 108% (inactive).
Consider `COc1ccc(-c2nnc(SCC(=O)NC3=NN=C(c4ccccc4)CS3)o2)cc1`, for which the growth was 109% (inactive).
In the case of `CC(=O)Nc1cccc(C2=CC(c3ccc(C)cc3)n3ncnc3N2)c1` (centres undefined) it was 107% (inactive).
In the case of `CC(C)OC(=O)NNC(=O)c1ccncc1` it was 110% (inactive).
Under `O=C(CC1Sc2ccccc2NC1=O)NNc1ccc(F)cc1` (centres undefined) stands 123% (inactive).
Take `CCCCCCCSc1ccc(C(=O)O)cc1`: the growth was 105% (inactive).
Regarding `CC(c1ccc(-n2cccn2)cc1)c1cnc(N2CCc3ccc(C(N)=O)cc3C2)s1` (centres undefined), the growth is 81.8% (inactive).
In the case of `CCN(CC)CCCNC(=O)c1ccc(N)cc1` it was 96.8% (inactive); in that of `CSc1nc2sc3cc(Cl)ccc3n2c(=N)c1C#N`, 41.9% (inactive).
Under `CCNCCNc1cc(C2CCCC2)c(C#N)c2nc3ccccc3n12` stands -63.8% (active); under `COc1cc2oc3cc(C)oc(=O)c3c2cc1OC`, 115% (inactive); under `Cc1nc(Nc2cccc(NC(=O)Nc3ccc(Cl)cc3)c2)c2ccccc2n1`, 102% (inactive).
Under `CCc1c(C(=O)N[C@@H]2c3cc(Cl)ccc3CC[C@@H]2O)[nH]c(C)c1C(C)=O` stands 81.5% (inactive); under `O=C(CC12CC3CC(CC(C3)C1)C2)NCCOCCOCCOCCNC(=O)c1cc2c(o1)C(=O)c1ccccc1C2=O`, -58.5% (active); under `Cc1cc2c(F)c(Oc3ncnc(Nc4ccc(N5C[C@@H](C)N[C@@H](C)C5)cc4)c3C#N)cc(F)c2[nH]1`, -63.6% (active).
With `COc1ccc(NC(=O)c2cccc(-c3cc(=O)c4c(O)c(OC)c(OC)cc4o3)c2)cc1`, the growth was 104% (inactive).
In the case of `Nc1c(-c2nc3ccc(Br)cc3c(=O)[nH]2)nnn1-c1ccccc1` it was 96.2% (inactive); in that of `CCOc1cc(N)ccc1C(=O)NCCCN(CC)CC`, 97.5% (inactive).
Under `CCN(CC)S(=O)(=O)c1ccc(O)c(NC(=O)c2[nH]c(C)c(C(C)=O)c2CCc2ccc(Cl)cc2)c1` stands 70.9% (inactive); under `C=CC(=O)Nc1cccc(C)c1Nc1cc(-c2cccnc2Cc2c(C)c(OC)cc(OC)c2C)ncn1`, 44.3% (inactive).
Under `CC(C)c1ccc(C(=O)OC(=O)c2ccc(C(C)C)cc2)cc1` stands 115% (inactive).
